# According to the supplement of paper PMC9877034:
# Where a name gives a salt, the structure may show the parent alone. The full ranking holds about 1,000 compounds; the median of “cFRET/donor change relative to DMSO, normalised to beta-lapachone positive control (supercomplex I-IV assembly)” is about 0.18, and the lowest 2% start at about -1. This is one part of a sample in which the lowest values are shown more often than they occur.
# System: C2C12 (NDUFB8-AcGFP / COX8A-DsRed-Monomer FRET reporter)
# Assay: cFRET/donor change relative to DMSO, normalised to beta-lapachone positive control (supercomplex I-IV assembly) (fraction of beta-lapachone effect); higher = more respiratory supercomplex assembly
# Conditions: 40 µM; 24 h
# Protocol: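 Cells were treated with 40 uM compound for 24 h and imaged on an IN Cell Analyzer 6000. Corrected FRET was divided by donor signal (cFRET/donor) and measured in two replicate experiments. The score is (mean cFRET/donor of compound - mean DMSO) / (mean beta-lapachone 40 uM - mean DMSO). Compounds flagged for prominent cell death, abnormal morphology or decreased cell number were excluded.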
row,Compound,cFRET/donor change
1,C[N+](C)(C)CC#CCOC(=O)Nc1cccc(Cl)c1,0.565
2,NC(CCP(=O)(O)O)C(=O)O (racemic) [(±)-2-Amino-4-phosphonobutyric acid],0.0445
3,CN1CCC[C@@H]1Cc1c[nH]c2ccc(Nc3ncccc3[N+](=O)[O-])cc12,0.0254
4,Cc1c2ccncc2c(C)c2c1[nH]c1ccccc12 [Ellipticine],-2.44
5,C#CCN[C@H](C)Cc1ccccc1 [R-(-)-Desmethyldeprenyl hydrochloride],-0.331
